# Laboratory results as given in article PMC7862700, “An all-to-all approach to the identification of sequence-specific readers for epigenetic DNA modifications on cytosine”.
# Legend:
# Test in all cases: DAPPL (digital affinity profiling via proximity ligation, sequencing); 10 mM Tris-HCl pH 7.5, 50 mM NaCl, 1 mM DTT, 4% glycerol, room temperature, 30 min; GST-TFs on glutathione beads, 16-mer random dsDNA library, 0.1% formaldehyde crosslink after washing; high values mean tight binding
# FLI1 = molecular target: T1, FLI1 (Homo sapiens, UniProt Q01543 1-452); conditions: protein: recombinant; tags: N-terminal GST; dsDNA, one strand shown
# T1 sequence: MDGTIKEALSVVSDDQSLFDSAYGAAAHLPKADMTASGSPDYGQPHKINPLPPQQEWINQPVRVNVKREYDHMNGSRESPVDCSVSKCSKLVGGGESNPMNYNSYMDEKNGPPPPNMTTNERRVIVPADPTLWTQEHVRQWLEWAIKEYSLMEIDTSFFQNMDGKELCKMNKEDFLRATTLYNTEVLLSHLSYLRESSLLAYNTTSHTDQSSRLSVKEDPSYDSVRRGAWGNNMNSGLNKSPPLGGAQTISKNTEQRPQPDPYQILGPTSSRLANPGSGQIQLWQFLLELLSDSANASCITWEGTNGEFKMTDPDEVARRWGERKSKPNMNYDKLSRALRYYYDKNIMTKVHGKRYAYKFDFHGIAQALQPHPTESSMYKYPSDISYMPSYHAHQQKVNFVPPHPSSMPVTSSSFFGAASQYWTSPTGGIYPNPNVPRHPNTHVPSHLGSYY
# Outline: (§1)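 A tag-only sample was pooled with DNA-barcoded human transcription factors that had been expressed in yeast as GST fusions and captured on glutathione beads. The pools were incubated for 30 min at room temperature with 200 nmole of a random double-stranded 16-mer DNA library in Tris/NaCl/DTT/glycerol buffer, then washed, crosslinked with 0.1% formaldehyde, proximity-ligated (BsaI/T4 ligase, 1 h, 37 °C), PCR-amplified and sequenced on an Illumina NextSeq500. Binding signal is each hexamer's read frequency for a factor divided by its frequency for the tag-only sample.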
# ELK1 = molecular target: T2, ELK1 (Homo sapiens, UniProt P19419 1-428); conditions: protein: recombinant; tags: N-terminal GST; dsDNA, one strand shown
# T2 sequence: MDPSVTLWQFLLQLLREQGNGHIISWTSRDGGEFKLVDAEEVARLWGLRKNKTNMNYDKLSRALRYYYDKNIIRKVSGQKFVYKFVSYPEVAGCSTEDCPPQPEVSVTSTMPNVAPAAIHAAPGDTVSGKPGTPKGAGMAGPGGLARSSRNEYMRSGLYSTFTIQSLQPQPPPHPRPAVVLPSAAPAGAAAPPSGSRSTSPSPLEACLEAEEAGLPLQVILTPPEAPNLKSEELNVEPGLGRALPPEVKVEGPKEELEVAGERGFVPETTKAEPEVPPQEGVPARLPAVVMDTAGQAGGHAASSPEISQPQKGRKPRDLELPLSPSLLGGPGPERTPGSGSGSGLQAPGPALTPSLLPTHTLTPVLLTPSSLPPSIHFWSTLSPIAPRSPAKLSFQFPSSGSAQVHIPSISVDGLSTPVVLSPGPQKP
# Outline: as §1
# GABPA = molecular target: T3, GABPA (Homo sapiens, UniProt Q06546 1-454); conditions: protein: recombinant; tags: N-terminal GST; dsDNA, one strand shown
# T3 sequence: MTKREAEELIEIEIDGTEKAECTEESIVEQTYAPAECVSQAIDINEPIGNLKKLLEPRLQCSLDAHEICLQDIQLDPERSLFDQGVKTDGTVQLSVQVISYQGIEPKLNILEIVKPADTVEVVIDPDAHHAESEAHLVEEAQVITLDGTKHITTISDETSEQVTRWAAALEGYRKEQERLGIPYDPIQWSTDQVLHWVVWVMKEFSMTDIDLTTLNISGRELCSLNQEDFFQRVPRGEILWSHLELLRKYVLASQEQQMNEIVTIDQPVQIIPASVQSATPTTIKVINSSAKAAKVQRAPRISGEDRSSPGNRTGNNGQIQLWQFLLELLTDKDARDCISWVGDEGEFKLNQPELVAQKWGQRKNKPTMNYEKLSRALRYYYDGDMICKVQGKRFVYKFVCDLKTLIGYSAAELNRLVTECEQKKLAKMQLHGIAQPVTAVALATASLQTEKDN
# Outline: as §1
# ERG = molecular target: T4, ERG (Homo sapiens, UniProt P11308 1-479); conditions: protein: recombinant; tags: N-terminal GST; dsDNA, one strand shown
# T4 sequence: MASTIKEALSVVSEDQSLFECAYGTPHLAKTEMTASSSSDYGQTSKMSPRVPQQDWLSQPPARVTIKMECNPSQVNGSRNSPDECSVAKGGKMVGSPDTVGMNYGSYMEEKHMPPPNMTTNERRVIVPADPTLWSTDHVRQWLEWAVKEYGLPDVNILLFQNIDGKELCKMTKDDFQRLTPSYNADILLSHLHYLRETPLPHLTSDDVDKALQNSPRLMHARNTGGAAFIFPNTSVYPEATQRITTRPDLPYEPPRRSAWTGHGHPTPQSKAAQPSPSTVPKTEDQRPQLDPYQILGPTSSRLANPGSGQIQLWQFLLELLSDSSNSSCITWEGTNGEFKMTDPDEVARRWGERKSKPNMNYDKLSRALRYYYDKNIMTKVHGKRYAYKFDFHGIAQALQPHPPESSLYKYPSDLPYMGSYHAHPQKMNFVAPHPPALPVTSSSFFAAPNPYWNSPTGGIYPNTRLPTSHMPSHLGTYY
# Outline: as §1
# ELF1 = ELF1 (Homo sapiens, UniProt P32519 1-619); conditions: protein: recombinant; tags: N-terminal GST; dsDNA, one strand shown
# Sequence of ELF1 (P32519 whole entry): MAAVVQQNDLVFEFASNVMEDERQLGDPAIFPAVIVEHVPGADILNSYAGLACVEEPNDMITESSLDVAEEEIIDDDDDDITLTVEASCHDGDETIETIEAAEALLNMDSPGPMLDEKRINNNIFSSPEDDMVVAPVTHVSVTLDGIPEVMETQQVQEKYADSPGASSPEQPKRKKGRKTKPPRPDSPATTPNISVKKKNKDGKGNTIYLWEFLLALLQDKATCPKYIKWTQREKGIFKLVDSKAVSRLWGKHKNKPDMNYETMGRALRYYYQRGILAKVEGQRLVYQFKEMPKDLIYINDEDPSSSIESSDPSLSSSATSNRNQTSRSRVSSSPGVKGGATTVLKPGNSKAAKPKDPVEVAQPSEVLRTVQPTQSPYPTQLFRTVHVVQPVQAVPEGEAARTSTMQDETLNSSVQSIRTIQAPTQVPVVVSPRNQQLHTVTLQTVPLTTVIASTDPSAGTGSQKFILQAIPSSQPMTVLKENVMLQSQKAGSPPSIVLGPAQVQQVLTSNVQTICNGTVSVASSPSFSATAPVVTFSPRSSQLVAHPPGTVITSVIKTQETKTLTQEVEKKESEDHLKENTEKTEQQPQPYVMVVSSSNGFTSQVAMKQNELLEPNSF
# Outline: as §1
# EHF = molecular target: T5, EHF (Homo sapiens, UniProt Q9NZC4 1-300); conditions: protein: recombinant; tags: N-terminal GST; dsDNA, one strand shown
# T5 sequence: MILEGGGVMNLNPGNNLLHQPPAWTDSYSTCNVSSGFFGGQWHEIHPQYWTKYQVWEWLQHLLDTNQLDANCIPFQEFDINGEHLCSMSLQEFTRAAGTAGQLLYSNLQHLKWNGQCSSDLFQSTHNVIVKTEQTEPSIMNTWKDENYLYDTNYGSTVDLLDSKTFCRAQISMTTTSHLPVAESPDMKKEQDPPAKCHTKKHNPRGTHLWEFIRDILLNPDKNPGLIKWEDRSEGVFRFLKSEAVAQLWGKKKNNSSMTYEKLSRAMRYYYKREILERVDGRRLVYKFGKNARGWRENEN
# Outline: as §1
# SPI1 = SPI1 (Homo sapiens, UniProt P17947 1-270); conditions: protein: recombinant; tags: N-terminal GST; dsDNA, one strand shown
# Outline: as §1
# SPIB = SPIB (Homo sapiens, UniProt Q01892 1-262); conditions: protein: recombinant; tags: N-terminal GST; dsDNA, one strand shown
# Sequence of SPIB (Q01892 whole entry): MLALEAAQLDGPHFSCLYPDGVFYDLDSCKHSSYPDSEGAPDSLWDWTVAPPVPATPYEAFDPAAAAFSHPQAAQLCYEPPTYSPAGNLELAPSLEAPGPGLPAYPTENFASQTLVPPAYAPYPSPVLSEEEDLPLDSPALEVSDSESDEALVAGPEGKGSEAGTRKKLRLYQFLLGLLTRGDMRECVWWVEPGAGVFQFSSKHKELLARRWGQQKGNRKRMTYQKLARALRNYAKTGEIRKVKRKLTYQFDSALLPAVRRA
# Outline: as §1
# ELK3 = molecular target: T6, ELK3 (Homo sapiens, UniProt P41970 1-407); conditions: protein: recombinant; tags: N-terminal GST; dsDNA, one strand shown
# T6 sequence: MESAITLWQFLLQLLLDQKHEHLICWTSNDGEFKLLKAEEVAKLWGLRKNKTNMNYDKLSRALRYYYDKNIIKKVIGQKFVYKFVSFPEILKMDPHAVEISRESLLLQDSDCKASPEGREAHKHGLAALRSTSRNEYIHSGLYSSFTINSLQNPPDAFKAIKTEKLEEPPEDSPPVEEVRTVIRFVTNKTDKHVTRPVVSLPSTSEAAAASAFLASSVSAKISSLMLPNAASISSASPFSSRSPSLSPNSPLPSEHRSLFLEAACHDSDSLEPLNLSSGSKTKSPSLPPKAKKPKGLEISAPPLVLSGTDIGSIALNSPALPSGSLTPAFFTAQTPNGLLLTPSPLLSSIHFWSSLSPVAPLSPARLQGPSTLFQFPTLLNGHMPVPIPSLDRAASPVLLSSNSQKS
# Outline: as §1
# FEV = molecular target: T7, FEV (Homo sapiens, UniProt Q99581 1-238); conditions: protein: recombinant; tags: N-terminal GST; dsDNA, one strand shown
# T7 sequence: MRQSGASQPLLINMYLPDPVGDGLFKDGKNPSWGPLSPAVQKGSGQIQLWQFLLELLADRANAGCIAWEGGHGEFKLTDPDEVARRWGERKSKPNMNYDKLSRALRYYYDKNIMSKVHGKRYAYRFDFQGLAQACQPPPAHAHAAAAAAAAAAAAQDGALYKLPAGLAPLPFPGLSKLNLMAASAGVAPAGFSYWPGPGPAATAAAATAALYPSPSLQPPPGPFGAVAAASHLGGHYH
# Outline: as §1
# ETV5 = ETV5 (Homo sapiens, UniProt P41161 1-510); conditions: protein: recombinant; tags: N-terminal GST; dsDNA, one strand shown
# Sequence of ETV5 (P41161 whole entry): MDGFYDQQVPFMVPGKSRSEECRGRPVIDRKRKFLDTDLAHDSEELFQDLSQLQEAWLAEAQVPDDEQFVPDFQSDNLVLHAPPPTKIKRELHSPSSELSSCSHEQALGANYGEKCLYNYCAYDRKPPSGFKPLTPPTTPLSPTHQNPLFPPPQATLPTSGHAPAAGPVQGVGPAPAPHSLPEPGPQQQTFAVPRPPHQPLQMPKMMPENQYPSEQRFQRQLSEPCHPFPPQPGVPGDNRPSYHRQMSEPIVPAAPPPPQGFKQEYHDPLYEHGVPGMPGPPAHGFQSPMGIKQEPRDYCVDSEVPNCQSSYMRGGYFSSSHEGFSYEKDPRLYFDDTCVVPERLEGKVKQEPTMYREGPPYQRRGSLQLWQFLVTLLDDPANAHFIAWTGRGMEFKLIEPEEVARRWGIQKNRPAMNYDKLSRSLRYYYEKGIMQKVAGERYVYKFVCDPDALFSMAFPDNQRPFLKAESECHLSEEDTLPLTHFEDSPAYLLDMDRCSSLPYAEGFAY
# Outline: as §1
# HSF1 = HSF1 (Homo sapiens, UniProt Q00613 1-529); conditions: protein: recombinant; tags: N-terminal GST; chain copies: 3; dsDNA, one strand shown
# Sequence of HSF1 (Q00613 whole entry): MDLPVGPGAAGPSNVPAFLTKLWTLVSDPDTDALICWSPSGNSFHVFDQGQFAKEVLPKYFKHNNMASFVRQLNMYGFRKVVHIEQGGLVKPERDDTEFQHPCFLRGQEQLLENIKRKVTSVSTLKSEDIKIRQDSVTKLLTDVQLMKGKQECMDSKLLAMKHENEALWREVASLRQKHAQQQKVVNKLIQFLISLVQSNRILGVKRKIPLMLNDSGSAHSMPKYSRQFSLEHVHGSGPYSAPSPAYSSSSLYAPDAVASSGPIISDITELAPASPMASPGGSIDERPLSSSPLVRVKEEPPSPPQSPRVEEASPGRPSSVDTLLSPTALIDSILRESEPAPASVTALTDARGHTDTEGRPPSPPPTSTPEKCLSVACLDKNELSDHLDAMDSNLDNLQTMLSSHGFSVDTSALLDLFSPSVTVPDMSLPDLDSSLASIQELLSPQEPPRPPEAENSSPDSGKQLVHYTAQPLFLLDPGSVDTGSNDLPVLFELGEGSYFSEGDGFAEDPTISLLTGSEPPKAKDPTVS
# Outline: as §1
# SPIC = molecular target: T8, SPIC (Homo sapiens, UniProt Q8N5J4 1-248); conditions: protein: recombinant; tags: N-terminal GST; dsDNA, one strand shown
# T8 sequence: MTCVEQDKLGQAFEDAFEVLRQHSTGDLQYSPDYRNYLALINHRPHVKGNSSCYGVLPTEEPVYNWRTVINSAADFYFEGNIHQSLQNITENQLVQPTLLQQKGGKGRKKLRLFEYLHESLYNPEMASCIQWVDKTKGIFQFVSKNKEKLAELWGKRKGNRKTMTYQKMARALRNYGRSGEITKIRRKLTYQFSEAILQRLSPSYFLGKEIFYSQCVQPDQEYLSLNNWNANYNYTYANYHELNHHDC
# Outline: as §1
# ELF4 = ELF4 (Homo sapiens, UniProt Q99607 1-663); conditions: protein: recombinant; tags: N-terminal GST; dsDNA, one strand shown
# Sequence of ELF4 (Q99607 whole entry): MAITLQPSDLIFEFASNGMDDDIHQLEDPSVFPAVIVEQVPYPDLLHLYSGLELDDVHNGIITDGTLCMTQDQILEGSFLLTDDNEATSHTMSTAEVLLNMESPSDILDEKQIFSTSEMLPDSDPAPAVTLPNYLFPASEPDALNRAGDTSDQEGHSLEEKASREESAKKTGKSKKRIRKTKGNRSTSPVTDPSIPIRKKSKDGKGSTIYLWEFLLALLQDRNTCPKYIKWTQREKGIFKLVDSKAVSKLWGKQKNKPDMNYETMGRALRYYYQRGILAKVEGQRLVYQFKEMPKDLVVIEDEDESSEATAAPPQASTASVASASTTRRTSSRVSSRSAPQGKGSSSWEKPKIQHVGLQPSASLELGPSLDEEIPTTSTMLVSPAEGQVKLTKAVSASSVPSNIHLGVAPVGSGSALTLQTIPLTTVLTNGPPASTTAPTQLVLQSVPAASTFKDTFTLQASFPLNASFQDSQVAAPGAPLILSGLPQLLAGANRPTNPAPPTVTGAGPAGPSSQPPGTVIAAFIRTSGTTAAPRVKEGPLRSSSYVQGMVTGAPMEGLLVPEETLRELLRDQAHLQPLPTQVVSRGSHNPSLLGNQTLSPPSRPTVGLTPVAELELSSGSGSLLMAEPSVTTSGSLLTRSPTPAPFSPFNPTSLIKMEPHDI
# Outline: as §1
# ELK4 = molecular target: T9, ELK4 (Homo sapiens, UniProt P28324-2 1-405); conditions: protein: recombinant; tags: N-terminal GST; dsDNA, one strand shown
# T9 sequence: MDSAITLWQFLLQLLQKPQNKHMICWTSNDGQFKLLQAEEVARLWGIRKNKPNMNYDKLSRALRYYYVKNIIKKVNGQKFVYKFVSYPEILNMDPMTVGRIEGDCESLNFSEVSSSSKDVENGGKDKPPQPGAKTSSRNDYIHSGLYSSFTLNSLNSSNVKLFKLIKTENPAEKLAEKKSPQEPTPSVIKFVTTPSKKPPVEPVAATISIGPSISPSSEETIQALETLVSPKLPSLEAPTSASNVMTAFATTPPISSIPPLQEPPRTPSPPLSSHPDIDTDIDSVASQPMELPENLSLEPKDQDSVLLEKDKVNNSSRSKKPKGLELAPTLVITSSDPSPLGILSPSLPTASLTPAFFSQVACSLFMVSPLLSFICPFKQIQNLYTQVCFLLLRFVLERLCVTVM
# Outline: as §1
# ETV2 = molecular target: T10, ETV2 (Homo sapiens, UniProt O00321 1-342); conditions: protein: recombinant; tags: N-terminal GST; dsDNA, one strand shown
# T10 sequence: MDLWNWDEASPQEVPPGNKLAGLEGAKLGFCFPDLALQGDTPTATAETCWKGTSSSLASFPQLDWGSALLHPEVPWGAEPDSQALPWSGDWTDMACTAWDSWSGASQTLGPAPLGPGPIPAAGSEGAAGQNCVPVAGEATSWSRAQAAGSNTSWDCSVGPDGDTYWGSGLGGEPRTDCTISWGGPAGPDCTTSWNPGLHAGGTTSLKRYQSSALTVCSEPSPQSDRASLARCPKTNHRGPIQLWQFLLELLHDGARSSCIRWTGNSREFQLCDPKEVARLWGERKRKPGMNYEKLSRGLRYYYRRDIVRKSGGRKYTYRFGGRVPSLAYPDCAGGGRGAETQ
# Outline: as §1
# ELF3 = molecular target: T11, ELF3 (Homo sapiens, UniProt P78545 1-371); conditions: protein: recombinant; tags: N-terminal GST; dsDNA, one strand shown
# T11 sequence: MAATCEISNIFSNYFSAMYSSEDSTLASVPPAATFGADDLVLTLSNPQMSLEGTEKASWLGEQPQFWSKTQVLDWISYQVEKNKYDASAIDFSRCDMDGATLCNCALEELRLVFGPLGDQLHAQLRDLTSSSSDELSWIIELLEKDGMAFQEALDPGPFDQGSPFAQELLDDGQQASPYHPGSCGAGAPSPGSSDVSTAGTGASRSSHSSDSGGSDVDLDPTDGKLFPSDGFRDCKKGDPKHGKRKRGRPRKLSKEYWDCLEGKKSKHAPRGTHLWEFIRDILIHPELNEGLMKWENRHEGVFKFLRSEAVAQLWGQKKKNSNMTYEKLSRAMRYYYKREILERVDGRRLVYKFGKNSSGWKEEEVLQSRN
# Outline: as §1
# CRX = CRX (Homo sapiens, UniProt O43186 1-299); conditions: protein: recombinant; tags: N-terminal GST; dsDNA, one strand shown
# Sequence of CRX (O43186 whole entry): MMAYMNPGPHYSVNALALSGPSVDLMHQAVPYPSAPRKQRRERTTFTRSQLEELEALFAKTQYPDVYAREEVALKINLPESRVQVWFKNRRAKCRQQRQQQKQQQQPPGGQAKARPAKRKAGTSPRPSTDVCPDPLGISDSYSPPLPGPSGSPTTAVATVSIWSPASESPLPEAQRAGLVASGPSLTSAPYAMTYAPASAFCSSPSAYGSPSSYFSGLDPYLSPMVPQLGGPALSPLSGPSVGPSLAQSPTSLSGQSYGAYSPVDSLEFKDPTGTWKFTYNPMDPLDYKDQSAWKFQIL
# Outline: as §1
# ETV1 = ETV1 (Homo sapiens, UniProt P50549 1-477); conditions: protein: recombinant; tags: N-terminal GST; dsDNA, one strand shown
# Sequence of ETV1 (P50549 whole entry): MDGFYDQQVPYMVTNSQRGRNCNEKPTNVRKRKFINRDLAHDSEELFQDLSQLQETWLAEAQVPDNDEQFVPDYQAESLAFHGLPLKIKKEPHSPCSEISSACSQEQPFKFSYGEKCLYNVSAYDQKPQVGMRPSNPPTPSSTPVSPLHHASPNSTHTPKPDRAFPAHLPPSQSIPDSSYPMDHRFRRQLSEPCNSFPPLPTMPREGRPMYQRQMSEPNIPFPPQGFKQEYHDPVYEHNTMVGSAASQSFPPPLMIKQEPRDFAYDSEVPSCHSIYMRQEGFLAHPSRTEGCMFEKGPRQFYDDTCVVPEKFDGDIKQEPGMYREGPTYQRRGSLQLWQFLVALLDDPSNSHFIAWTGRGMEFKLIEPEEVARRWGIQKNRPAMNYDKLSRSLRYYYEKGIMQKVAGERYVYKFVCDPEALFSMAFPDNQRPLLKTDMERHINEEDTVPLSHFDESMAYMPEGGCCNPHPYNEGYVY
# Outline: as §1
sequence,measurement,setting,value
ACCTCT,binding signal,FLI1,"1.32 fold enrichment (6-mer frequency, TF over GST control)"
same,binding signal,ELK1,"1.37 fold enrichment (6-mer frequency, TF over GST control)"
same,binding signal,GABPA,"1.41 fold enrichment (6-mer frequency, TF over GST control)"
same,binding signal,ERG,"1.41 fold enrichment (6-mer frequency, TF over GST control)"
same,binding signal,ELF1,"1.47 fold enrichment (6-mer frequency, TF over GST control)"
same,binding signal,EHF,"1.37 fold enrichment (6-mer frequency, TF over GST control)"
same,binding signal,SPI1,"1.29 fold enrichment (6-mer frequency, TF over GST control)"
same,binding signal,SPIB,"1.24 fold enrichment (6-mer frequency, TF over GST control)"
same,binding signal,ELK3,"1.36 fold enrichment (6-mer frequency, TF over GST control)"
same,binding signal,FEV,"1.3 fold enrichment (6-mer frequency, TF over GST control)"
same,binding signal,ETV5,"1.31 fold enrichment (6-mer frequency, TF over GST control)"
same,binding signal,HSF1,"1.18 fold enrichment (6-mer frequency, TF over GST control)"
same,binding signal,SPIC,"1.47 fold enrichment (6-mer frequency, TF over GST control)"
same,binding signal,ELF4,"1.33 fold enrichment (6-mer frequency, TF over GST control)"
same,binding signal,ELK4,"1.29 fold enrichment (6-mer frequency, TF over GST control)"
same,binding signal,ETV2,"1.35 fold enrichment (6-mer frequency, TF over GST control)"
same,binding signal,ELF3,"1.51 fold enrichment (6-mer frequency, TF over GST control)"
same,binding signal,CRX,"1.19 fold enrichment (6-mer frequency, TF over GST control)"
same,binding signal,ETV1,"1.3 fold enrichment (6-mer frequency, TF over GST control)"
